Test results published in PubChem BioAssay (Tox21).
Records with an inconclusive call do not appear. Active and inactive are the calls of the source. Unless noted, the call rests on the fitted dose curve; in most records, active means well fitted curve in the direction sought with a large enough effect in the repeat runs; inconclusive means weak or mixed curves; inactive means no such curve, though single readings can be large; an effect the other way counts as inactive or inconclusive.

What was measured:
[1] = qHTS assay to identify small molecule antagonists of the thyroid receptor (TR) signaling pathway - cell viability counter screen (AID 743064); further: nearly all actives have a fitted effect of over 50% in size; further: potency means the concentration at half of the fitted maximal effect
Outline: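 GH3.TRE-Luc rat pituitary cells carrying a TRE-luciferase reporter were treated with compound plus 1 nM T3 (final) for 23.5 h at 37 °C. Viability was then read in the same wells by CellTiter-Fluor fluorescence after a further 30 min.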

[2] = qHTS assay to identify small molecule antagonists of the thyroid receptor (TR) signaling pathway (AID 743065); further: nearly all actives have a fitted effect of over 55% in size; further: potency means the concentration at half of the fitted maximal effect
Outline: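 Antagonism measured as loss of luciferase signal in GH3 cells stably carrying a TRE-luciferase reporter, co-treated with compound and T3 (1 nM final) for 23.5 h at 37 C. Viability was read in the same well by CellTiter-Fluor.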

[3] = system: thyroid hormone receptor (rat, GH3 cells); test: qHTS assay to identify small molecule agonists of the thyroid receptor (TR) signaling pathway (AID 743066; calls by dose curve)
[4] = qHTS assay to identify small molecule antagonists of the estrogen receptor alpha (ER-alpha) signaling pathway - cell viability counter screen (AID 743074; calls by dose curve;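 further: HEK293 cells carrying ER-alpha-UAS-bla reporter stimulated with 17beta-estradiol; nearly all actives have a fitted effect of over 45% in size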)
[5] = qHTS assay to identify small molecule antagonists of the estrogen receptor alpha (ER-alpha) signaling pathway using the BG1 cell line - cell viability counter screen (AID 743081);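 further: compound given together with 17beta-estradiol as the ER stimulus; nearly all actives have a fitted effect of over 45% in size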; further: potency means the concentration at half of the fitted maximal effect
[6] = qHTS assay to identify small molecule that activate the aryl hydrocarbon receptor (AhR) signaling pathway - cell viability counter screen (AID 743086); further: nearly all actives have a fitted effect of over 45% in size; further: potency means the concentration at half of the fitted maximal effect
Outline: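 Cytotoxicity counter screen: CellTiter-Fluor signal (30 min, 37 C) in 4000 HepG2 cells/well carrying the DRE-luciferase reporter, following 24 h compound exposure at 37 C.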

[7] = qHTS assay to identify small molecule phospholipidosis (PLD) inducers (AID 1259344; active means well fitted curve in the direction sought with a large enough effect; an effect the other way counts as inactive or inconclusive)
Outline: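 Fluorescent phospholipid staining (LipidTOX Red) measured by automated microscopy in fixed HepG2 cells after 24 h treatment; nuclei counterstained with Hoechst 33342; amiodarone as reference inducer.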

[8] = target: Nuclear receptor subfamily 1 group I member 2 (Rattus norvegicus) (UniProt Q9R1A7); test: Rat pregnane X receptor (rPXR) activation by small molecules, qHTS assay (AID 1346983); conditions: rPXR luciferase reporter cells, One-Glo luminescence, 24 h; max activation: hits give high values; further: nearly all actives have a fitted effect of over 20% in size; further: potency means the concentration at half of the fitted maximal effect
Nuclear receptor subfamily 1 group I member 2 (Rattus norvegicus), sequence (Q9R1A7 whole entry, looked up): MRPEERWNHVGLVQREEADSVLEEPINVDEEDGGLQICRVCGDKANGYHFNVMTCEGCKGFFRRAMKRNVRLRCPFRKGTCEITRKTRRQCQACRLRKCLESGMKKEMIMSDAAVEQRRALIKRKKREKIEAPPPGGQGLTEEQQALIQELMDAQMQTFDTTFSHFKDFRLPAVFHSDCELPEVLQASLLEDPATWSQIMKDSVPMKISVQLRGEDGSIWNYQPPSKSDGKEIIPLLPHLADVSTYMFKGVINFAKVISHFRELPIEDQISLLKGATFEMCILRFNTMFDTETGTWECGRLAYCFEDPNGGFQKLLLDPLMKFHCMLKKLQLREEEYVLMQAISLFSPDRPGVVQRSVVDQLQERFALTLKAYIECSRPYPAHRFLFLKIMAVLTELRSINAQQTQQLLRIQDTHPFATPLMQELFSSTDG
Outline: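 Luminescent readout (One-Glo luciferase, 30 min room temperature) followed 24 hr compound treatment at 37 C of rPXR cells plated 2,000 per well and preincubated 5hr; qHTS format with compounds delivered in DMSO.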

[9] = target: Nuclear receptor subfamily 1 group I member 2 (Homo sapiens) (UniProt O75469); test: CYP3A4 induction through human pregnane X receptor (PXR) by small molecules, qHTS assay (AID 1346984); further: nearly all actives have a fitted effect of over 40% in size
Outline: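 DPX-2 HepG2 cells carrying a PXR response element and CYP3A4-promoter luciferase construct, treated with compounds 24 hr at 37C. Then P450-Glo CYP3A4 Luciferin-IPA substrate (3uM final) for 3 hr at 37C, One-Glo added, luminescence read.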

[10] = target: Nuclear receptor subfamily 1 group I member 2 (Homo sapiens) (UniProt O75469); test: Human pregnane X receptor (PXR) activation by small molecules, qHTS assay (AID 1346985); further: nearly all actives have a fitted effect of over 40% in size
Outline: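 DPX-2 cells (HepG2 co-transfected with a PXR response element and a CYP3A4-promoter luciferase construct) were seeded at 2,000 per well, rested 5 hr at 37C, then exposed to DMSO-dissolved compounds for 24 hr. Activation was read as luciferase luminescence.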

Aromatase (Homo sapiens) = Aromatase (Homo sapiens) (UniProt P11511); test: qHTS assay to identify aromatase inhibitors (AID 743083); further: nearly all actives have a fitted effect of over 55% in size; further: potency means the concentration at half of the fitted maximal effect
Aromatase (Homo sapiens), sequence (P11511 whole entry, looked up): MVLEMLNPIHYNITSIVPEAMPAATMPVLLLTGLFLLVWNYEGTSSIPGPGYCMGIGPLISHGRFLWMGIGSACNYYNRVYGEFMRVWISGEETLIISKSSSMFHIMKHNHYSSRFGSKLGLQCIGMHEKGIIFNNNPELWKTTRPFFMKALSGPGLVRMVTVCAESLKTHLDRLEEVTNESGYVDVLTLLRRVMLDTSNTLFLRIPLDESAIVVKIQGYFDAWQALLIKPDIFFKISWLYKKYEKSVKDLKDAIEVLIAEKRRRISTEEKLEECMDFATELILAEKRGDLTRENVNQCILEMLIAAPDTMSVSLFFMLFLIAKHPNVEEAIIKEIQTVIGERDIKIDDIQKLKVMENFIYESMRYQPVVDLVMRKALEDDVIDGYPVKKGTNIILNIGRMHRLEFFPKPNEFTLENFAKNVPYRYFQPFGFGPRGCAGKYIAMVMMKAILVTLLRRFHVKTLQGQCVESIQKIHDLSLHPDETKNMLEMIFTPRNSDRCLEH

[11] = qHTS assay to identify aromatase inhibitors - cell viability counter screen (AID 743084);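 further: cells stimulated with testosterone during compound exposure; nearly all actives have a fitted effect of over 55% in size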
[12] = target: Aryl hydrocarbon receptor (Homo sapiens) (UniProt P35869); test: qHTS assay to identify small molecule that activate the aryl hydrocarbon receptor (AhR) signaling pathway (AID 743085);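 further: HG2L7.5c1 human HepG2 liver cells with stably integrated DRE-driven firefly reporter; nearly all actives have a fitted effect of over 15% in size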
Aryl hydrocarbon receptor (Homo sapiens), sequence (P35869 whole entry, looked up): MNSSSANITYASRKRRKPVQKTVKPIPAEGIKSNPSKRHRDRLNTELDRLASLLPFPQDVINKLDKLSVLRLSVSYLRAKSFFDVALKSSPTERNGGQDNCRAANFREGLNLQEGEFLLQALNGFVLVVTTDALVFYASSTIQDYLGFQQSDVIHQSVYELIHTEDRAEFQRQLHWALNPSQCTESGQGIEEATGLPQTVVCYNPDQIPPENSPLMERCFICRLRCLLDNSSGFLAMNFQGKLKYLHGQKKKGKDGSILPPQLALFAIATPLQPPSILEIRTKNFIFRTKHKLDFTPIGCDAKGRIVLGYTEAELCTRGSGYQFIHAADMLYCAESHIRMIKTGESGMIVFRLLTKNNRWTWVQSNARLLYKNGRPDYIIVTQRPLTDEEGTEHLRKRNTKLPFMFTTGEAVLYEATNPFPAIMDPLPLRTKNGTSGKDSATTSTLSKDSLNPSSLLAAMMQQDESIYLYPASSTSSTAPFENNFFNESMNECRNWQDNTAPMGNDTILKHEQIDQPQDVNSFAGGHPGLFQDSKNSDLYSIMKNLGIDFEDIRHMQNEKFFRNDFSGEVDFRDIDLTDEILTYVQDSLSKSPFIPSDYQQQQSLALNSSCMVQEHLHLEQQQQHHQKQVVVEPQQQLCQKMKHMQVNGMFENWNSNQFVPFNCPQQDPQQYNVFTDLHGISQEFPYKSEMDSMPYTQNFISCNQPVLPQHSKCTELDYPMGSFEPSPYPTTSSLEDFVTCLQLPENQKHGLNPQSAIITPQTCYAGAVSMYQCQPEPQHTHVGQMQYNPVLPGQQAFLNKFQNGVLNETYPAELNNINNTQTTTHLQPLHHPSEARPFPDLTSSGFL
Outline: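 HepG2 cells (HG2L7.5c1) stably carrying a firefly luciferase reporter driven by 20 dioxin responsive elements were exposed to compound for 24 h at 37C after a 5 h settling period; luminescence rise (ONE-Glo) indicated activation.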

[13] = target: Peroxisome proliferator-activated receptor gamma (Homo sapiens) (UniProt P37231); test: qHTS assay to identify small molecule agonists of the peroxisome proliferator-activated receptor gamma (PPARg) signaling pathway (AID 743094; active means well fitted activation curve with a large enough effect in the signal ratio in the repeat runs, not every such curve was filed as active; the % refers to the signal ratio)
Peroxisome proliferator-activated receptor gamma (Homo sapiens), sequence (P37231 whole entry, looked up): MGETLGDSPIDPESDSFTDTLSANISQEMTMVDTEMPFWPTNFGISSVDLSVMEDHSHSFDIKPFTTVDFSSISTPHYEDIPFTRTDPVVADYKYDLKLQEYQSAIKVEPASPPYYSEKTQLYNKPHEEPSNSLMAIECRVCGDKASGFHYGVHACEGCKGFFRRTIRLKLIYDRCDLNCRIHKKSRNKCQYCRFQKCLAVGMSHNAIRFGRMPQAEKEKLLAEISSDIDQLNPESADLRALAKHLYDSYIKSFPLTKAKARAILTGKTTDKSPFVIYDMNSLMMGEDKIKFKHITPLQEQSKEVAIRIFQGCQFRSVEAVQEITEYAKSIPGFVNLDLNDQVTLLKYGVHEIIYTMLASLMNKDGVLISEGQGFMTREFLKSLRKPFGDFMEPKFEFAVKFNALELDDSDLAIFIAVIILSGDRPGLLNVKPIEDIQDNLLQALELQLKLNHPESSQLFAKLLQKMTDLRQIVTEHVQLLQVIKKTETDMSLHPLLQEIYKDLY
Outline: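 GeneBLAzer PPARg UAS-bla HEK293H cells were plated, rested 5 h, then exposed to compounds for 17 h at 37C. Beta-lactamase activity was read by LiveBLAzer B/G FRET substrate fluorescence after 1 h at room temperature.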

[14] = target: Estrogen receptor (Homo sapiens) (UniProt P03372); test: qHTS assay to identify small molecule agonists of the estrogen receptor alpha (ER-alpha) signaling pathway (AID 743075; calls by dose curve;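 further: HEK293 GripTite cells with ER-alpha and UAS-driven beta-lactamase reporter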)
Estrogen receptor (Homo sapiens), sequence (P03372 whole entry, looked up): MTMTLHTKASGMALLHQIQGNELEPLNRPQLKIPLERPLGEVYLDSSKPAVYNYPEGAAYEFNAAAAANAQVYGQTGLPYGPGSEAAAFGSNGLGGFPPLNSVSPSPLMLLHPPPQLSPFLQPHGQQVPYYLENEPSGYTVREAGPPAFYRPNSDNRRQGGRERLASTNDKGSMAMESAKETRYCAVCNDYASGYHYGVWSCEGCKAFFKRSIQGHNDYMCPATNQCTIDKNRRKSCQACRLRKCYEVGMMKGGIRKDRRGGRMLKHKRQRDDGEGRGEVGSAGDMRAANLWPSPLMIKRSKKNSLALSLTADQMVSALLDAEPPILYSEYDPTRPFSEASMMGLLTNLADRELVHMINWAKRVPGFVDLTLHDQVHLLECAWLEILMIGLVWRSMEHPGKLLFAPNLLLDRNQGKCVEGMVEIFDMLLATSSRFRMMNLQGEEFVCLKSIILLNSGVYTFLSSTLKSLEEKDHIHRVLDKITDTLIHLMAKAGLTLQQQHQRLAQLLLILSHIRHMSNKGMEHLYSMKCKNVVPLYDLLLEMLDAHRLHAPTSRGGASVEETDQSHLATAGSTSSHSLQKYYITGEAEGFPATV

[15] = qHTS assay to identify small molecule antagonists of the estrogen receptor alpha (ER-alpha) signaling pathway using the BG1 cell line (AID 743080; calls by dose curve;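 further: BG1 cells stimulated with 17beta-estradiol alongside compound; nearly all actives have a fitted effect of over 25% in size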; further: potency means the concentration at half of the fitted maximal effect)
Outline: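 BG1-Luc-4E2 cells (endogenous full-length ER-alpha, 4xERE luciferase) hormone-starved 5 days in charcoal-stripped FBS, plated 4,000/well for 24 h, then compound plus 17beta-estradiol for 21.5 h at 37 C; ONE-Glo luminescence read.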

[16] = target: Estrogen receptor (Homo sapiens) (UniProt P03372); test: qHTS assay to identify small molecule agonists of the estrogen receptor alpha (ER-alpha) signaling pathway using the BG1 cell line (AID 743079); conditions: BG1Luc4E2 cells, ERE-luciferase agonist, 22 h; activation: at 70.3 µM (top of the series); further: nearly all actives have a fitted effect of over 20% in size
On the % scale 0 is the no-effect control and ±100 the full control effect.

O=[n+]1ccn([O-])c2ccccc21
inactive: Potency [1] | Potency [2] | Potency [3] | Potency [4] | Potency [5] | Potency [6] | Potency [7] | max activation [8] -1.36% | Potency [9] | Potency [10]

NC(=O)OC[C@@H]1[C@H](NC(=O)/C(=N\OCC(=O)O)c2csc(N)n2)C(=O)N1S(=O)(=O)O
inactive: Potency [1] | Potency [2] | Potency [3] | Potency [4] | Potency [5] | Potency [6] | Potency [7] | max activation [8] -2.39% | Potency [9] | Potency [10]

CC(=O)Nc1ccc(OC(=O)c2ccccc2O)cc1
inactive: Potency [1] | Potency [2] | Potency [3] | Potency [4] | Potency [5] | Potency (Aromatase (Homo sapiens)) | Potency [11] | Potency [12] | Potency [6] | Potency [13] | Potency [7] | max activation [8] -2.95% | Potency [9] | Potency [10]

CO[C@@H]1[C@@H](O[C@@H]2O[C@H](C)[C@@H](O[C@H]3C[C@@](C)(O)[C@@H](OC(=O)CC(C)C)[C@H](C)O3)[C@H](N(C)C)[C@H]2O)[C@@H](CC=O)C[C@@H](C)C(=O)/C=C/C2OC2C[C@@H](C)OC(=O)C[C@H]1OC(C)=O (some centres not stated)
active: Potency [1] 29800 nM | Potency [2] 23700 nM
inactive: Potency [3] | Potency [4] | Potency [14] | Potency [15] | Potency (Aromatase (Homo sapiens)) | Potency [12] | Potency [7] | max activation [8] -11.7% | Potency [9] | Potency [10]

O=C1NC(=O)[C@H]2[C@@H]1[C@@H]1C=C[C@H]2C1
inactive: Potency [1] | Potency [2] | Potency [3] | Potency [4] | Potency [5] | Potency (Aromatase (Homo sapiens)) | Potency [11] | Potency [12] | Potency [6] | Potency [13] | Potency [7] | max activation [8] -2.18% | Potency [9] | Potency [10]

C[C@@H](O)[C@H]1C(=O)N2C(C(=O)[O-])=C(SC3Cn4cnc[n+]4C3)[C@H](C)[C@H]12 (some centres not stated)
inactive: Potency [1] | Potency [2] | Potency [3] | Potency [4] | Potency [5] | Potency (Aromatase (Homo sapiens)) | Potency [11] | Potency [12] | Potency [6] | Potency [13] | Potency [7] | max activation [8] 0.401% | Potency [9] | Potency [10]

Cc1ncc(C[n+]2csc(CCOP(=O)(O)OP(=O)(O)O)c2C)c(N)n1
inactive: Potency [1] | Potency [2] | Potency [3] | Potency [4] | Potency [5] | Potency (Aromatase (Homo sapiens)) | Potency [11] | Potency [12] | Potency [6] | Potency [13] | Potency [7] | max activation [8] -0.276% | Potency [9] | Potency [10]

CC[C@H](C)[C@@H]1NC(=O)[C@H](Cc2ccc(O)cc2)NC(=O)[C@@H](N)CSSC[C@@H](C(=O)N2CCC[C@H]2C(=O)N[C@@H](CC(C)C)C(=O)NCC(N)=O)NC(=O)[C@H](CC(N)=O)NC(=O)[C@H](CCC(N)=O)NC1=O
inactive: Potency [1] | Potency [2] | Potency [3] | Potency [4] | Potency [15] | Potency [5] | Potency (Aromatase (Homo sapiens)) | Potency [11] | Potency [12] | Potency [13] | Potency [7] | max activation [8] 0.0402% | Potency [9] | Potency [10]

OC1OC[C@@H](O)[C@H](O)[C@@H]1O (some centres not stated)
inactive: Potency [1] | Potency [2] | Potency [3] | Potency [4] | Potency [5] | Potency (Aromatase (Homo sapiens)) | Potency [11] | Potency [12] | Potency [6] | Potency [13] | Potency [7] | max activation [8] 0.988% | Potency [9] | Potency [10]

C[C@@](Cc1ccc(O)c(O)c1)(NN)C(=O)O
inactive: Potency [1] | Potency [2] | Potency [3] | Potency [4] | Potency [14] | Potency [15] | Potency [5] | Potency (Aromatase (Homo sapiens)) | Potency [11] | Potency [12] | Potency [13] | Potency [7] | max activation [8] -6.63% | Potency [9] | Potency [10]

CC[C@@]1(O)C(=O)OCc2c1cc1n(c2=O)Cc2cc3c([N+](=O)[O-])cccc3nc2-1
active: Potency [1] 2370 nM | Potency [2] 473 nM | Potency [15] 266 nM | Potency (Aromatase (Homo sapiens)) 596 nM | Potency [8] 6310 nM
inactive: Potency [3] | Potency [4] | Potency [14] | Potency [7] | Potency [9] | Potency [10]

CC(=O)N=c1sc(S(N)(=O)=O)nn1C
inactive: Potency [1] | Potency [2] | Potency [3] | Potency [4] | Potency [14] | Potency [16] | Potency [15] | Potency [5] | Potency (Aromatase (Homo sapiens)) | Potency [11] | Potency [12] | Potency [13] | Potency [7] | max activation [8] -1.62% | Potency [9] | Potency [10]

CC1(C)S[C@@H]2[C@H](NC(=O)C3(N)CCCCC3)C(=O)N2[C@H]1C(=O)O
inactive: Potency [1] | Potency [2] | Potency [3] | Potency [4] | Potency [5] | Potency (Aromatase (Homo sapiens)) | Potency [11] | Potency [12] | Potency [6] | Potency [7] | max activation [8] -4.4% | Potency [9] | Potency [10]

CCN(CC)CCOc1ccccc1OC
inactive: Potency [1] | Potency [2] | Potency [3] | Potency [4] | Potency [5] | Potency (Aromatase (Homo sapiens)) | Potency [11] | Potency [12] | Potency [6] | Potency [13] | Potency [7] | max activation [8] -0.861% | Potency [9] | Potency [10]

O=C1N=C2SCCN2C(=O)C1Cc1ccc(Cl)cc1 (configuration not stated)
inactive: Potency [1] | Potency [2] | Potency [3] | Potency [4] | Potency [5] | Potency [7] | max activation [8] -2.07% | Potency [9] | Potency [10]

COc1ccc(-c2noc(CC(=O)O)c2-c2ccc(OC)cc2)cc1
inactive: Potency [1] | Potency [2] | Potency [3] | Potency [4] | Potency [5] | Potency (Aromatase (Homo sapiens)) | Potency [11] | Potency [12] | Potency [6] | Potency [7] | max activation [8] -3.32% | Potency [9] | Potency [10]

CNC(=O)[C@H](Cc1c[nH]c2ccccc12)NC(=O)[C@@H](CC(=O)NO)CC(C)C
active: Potency [1] 1680 nM | Potency [5] 2660 nM | Potency [6] 596 nM
inactive: Potency [2] | Potency [3] | Potency [4] | Potency [7] | max activation [8] 15% | Potency [9] | Potency [10]

CC(/C=C/C=C(\C)C(=O)O[C@@H]1O[C@H](CO[C@@H]2O[C@H](CO)[C@@H](O)[C@H](O)[C@H]2O)[C@@H](O)[C@H](O)[C@H]1O)=C\C=C\C=C(C)\C=C\C=C(/C)C(=O)O[C@@H]1O[C@H](CO[C@@H]2O[C@H](CO)[C@@H](O)[C@H](O)[C@H]2O)[C@@H](O)[C@H](O)[C@H]1O
inactive: Potency [1] | Potency [2] | Potency [3] | Potency [4] | Potency [5] | Potency [6] | Potency [7] | max activation [8] -0.182% | Potency [9] | Potency [10]

CCCC1C(=O)N2C(N(C)C)=Nc3ccc(C)cc3N2C1=O (configuration not stated)
inactive: Potency [1] | Potency [2] | Potency [3] | Potency [4] | Potency [5] | Potency (Aromatase (Homo sapiens)) | Potency [11] | Potency [6] | Potency [7] | max activation [8] 5.29% | Potency [9] | Potency [10]

COc1ccc(CC2c3cc(OC)c(OC)cc3CC[N+]2(C)CCC(=O)OCCCCCOC(=O)CC[N+]2(C)CCc3cc(OC)c(OC)cc3C2Cc2ccc(OC)c(OC)c2)cc1OC (configuration not stated)
inactive: Potency [1] | Potency [2] | Potency [3] | Potency [4] | Potency [5] | Potency (Aromatase (Homo sapiens)) | Potency [11] | Potency [12] | Potency [6] | Potency [7] | max activation [8] -3.66% | Potency [9] | Potency [10]
